# Source: PubChem BioAssay
# Compounds with a hit are over-represented: about 2.1% of the library has one in this group of screens.
# Abeta rescue: restores growth of yeast expressing A-beta42 peptide; yeast expressing A-beta42, growth rescue, OD600, 48 h; response scale: 0% DMSO, 100% iron-clioquinol control; Potency, µM (titrated, usually from 46.1 µM), most hits filed as activators; 410,000 compounds, 0.063% hits; note: nearly all actives have a fitted effect of over 55% in size
#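 Growth rescue measured by 600 nm absorbance after 48 h yeast culture at 30 C with compound. Values normalized between DMSO and an equimolar ferric chloride plus clioquinol control.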
# aSyn rescue: alpha-synuclein toxicity inhibition in yeast; Yeast expressing alpha-synuclein, growth rescue, BacTiter-Glo, 24 h; Potency, µM (highest dose often 46.1 µM), without a hit: at the highest dose growth rescue (activation), usual class: activators; 370,000 compounds, 0.14% hits; AID 652106; note: % of control where 0% means no effect; nearly all actives have a fitted effect of over 65% in size
#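 Galactose-induced alpha-syn yeast (OD600=0.02, raffinose-pregrown) + pinned cpd, 24 hr, 30 deg C; growth by BacTiter-Glo luminescence. Growth restoration scores as activation.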
# FUS suppressor: FUS proteinopathy suppression in yeast | S. cerevisiae FUS-expressing, growth rescue, OD600, 24 h | Potency, µM (titrated, usually from 76.6 µM), usual class: activators | 390,000 compounds, 0.24% hits;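 note: plate controls were DMSO vehicle for no effect and reference control for full effect; nearly all actives have a fitted effect of over 55% in size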
#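 S. cerevisiae expressing FUS from galactose induction served as the toxicity model. Growth after 24hr at 30C, read as absorbance at 600 nm, indicates suppression of toxicity; compounds dosed at several concentrations.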
# TDP43 rescue: rescues yeast growth from TDP-43 toxicity; TDP-43 expressing yeast growth rescue, BacTiter-Glo, 24 h; Potency, µM (doses to about 46.1 µM), inactives show top-dose growth rescue (activation), usual class: activators; 410,000 compounds, 1.8% hits; note: % of control where 0% means no effect; nearly all actives have a fitted effect of over 50% in size
#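 Galactose-induced TDP-43 yeast, OD600=0.02, compound pinned; 24 hr, 30 deg C; BacTiter-Glo luminescence for growth. Inhibitors of TDP-43 toxicity read as activators.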
# An asterisk follows results filed as active; i = inactive; ? = inconclusive; · = no result shown; [ ] = remark or other dose. Calls come from the whole dose curve; as a rule, active = well fitted curve in the direction sought with a large enough effect; inconclusive = small, poorly fitted or top-dose-only effect, or another doubt; inactive = no such curve, though single readings can be large; an effect the other way counts as inactive or inconclusive. Potency is the fitted concentration of half-maximal effect.
SMILES,Abeta rescue,aSyn rescue,FUS suppressor,TDP43 rescue
Nn1c(SCc2ccc([N+](=O)[O-])cc2)nnc1-c1n[nH]c2c1CCC2,·,·,i,·
Cc1ccc(CCN=c2c([N+](=O)[O-])nn(-c3ccccc3)n2O)cc1,i,20%,i,11µM*
O=C1CC(O)(C(F)F)Oc2ccc3ccccc3c21 (stereo not drawn),i,-1%,·,0%
Cc1ccc(NS(=O)(=O)c2ccc3[nH]c4c(c3c2)CCCCCC4)cc1C,i,4%,?,12%
CCOc1ccc(CN(C(=O)c2cc(=O)c3cc(Cl)ccc3o2)C2CCS(=O)(=O)C2)cc1 (stereo not drawn),i,·,32µM*,-4%
COC(=O)N1C(=O)[C@](c2ccc(OC)cc2)(C(C)C)N1C(=O)OC,i,19%,i,18µM*
COc1ccc(CN2C(=O)c3ccccc3C2=O)cc1C(=O)Nc1ccccc1N1CCOCC1,i,?,i,18µM*
Cc1ccc(SC2=C(C(=O)O)CCCC2)cc1,i,24%,i,10µM*
COc1ccc2nc(N3CCC(O)CC3)c(C#N)cc2c1,i,4%,i,3%
Cc1noc2ncnc(N3CCN(c4ccccc4F)CC3)c12,i,?,i,22µM*
O=C(Nc1ccccc1Cc1ccccc1)c1ccccc1F,2.5µM*,-4%,i,?
Cc1ccc(C)c(OCC(=O)NC2CCCCCC2)c1,i,11%,i,11µM*
CCOC(=O)[C@@]12CCC3=C1N(CCC3)C(=O)[C@H](CC(=O)NCc1ccccc1)C2,·,·,i,·
CCOc1ccccc1C(=O)N1CC(=O)Nc2ccc(Cl)cc2C1c1ccccc1 (stereo not drawn),i,·,i,21%
O=C(NCCc1csc2nc(-c3ccccc3F)nn12)c1ccccc1C(F)(F)F,i,·,i,18µM*
CCc1ccc2oc(-c3ccc(OC)cc3)cc(=Nc3cccc(C(=O)O)c3)c2c1,i,-3%,i,12%
COc1cc(-n2c(C)nc3cc(C(=O)N4CC(C)CC(C)C4)ccc32)cc(OC)c1OC (stereo not drawn),·,·,i,·
COc1ccc(-c2ccc(C(=O)NC3CCCCC3)c3occc23)c(C)c1,i,0%,i,13µM*
c1coc(-c2cc3nc(NCc4ccc5c(c4)OCO5)ccn3n2)c1,i,6%,i,18µM*
Cc1ccc(S(=O)(=O)N2CCN(c3nc(-c4ncco4)nc4ccccc34)CC2)cc1,·,8%,·,·
CCOc1cccc(C(=O)N/N=C/c2coc3ccccc3c2=O)c1,i,1%,i,22µM*
C(=Nc1cnc2ccccc2c1)c1ccncc1,·,4%,·,·
CCOc1ccccc1N1CCN(C(=O)c2ccc(-c3ccc(OC(C)=O)cc3)cc2)CC1,i,1%,?,20µM*
O=C(O)CSCC(=O)NCc1c(Cl)cccc1Oc1ccccc1,i,-1%,i,9%
Clc1ccc(-c2noc3ncnc(NC4CCCCC4)c23)cc1,i,·,i,35µM*
SMILES,Abeta rescue,aSyn rescue,FUS suppressor,TDP43 rescue
CC(Cc1cccs1)NC(=S)Nc1ccc(Cl)cc1 (stereo not drawn),?,-18%,i,-14%[0.397 µM]
Cc1ccccc1C(=O)Nc1nnc(-c2ccc(F)cc2)o1,22µM*,18µM*,i,?
O=C(O)c1ccc(OS(=O)(=O)c2cccc(C(F)(F)F)c2)cc1,i,16%,i,?
COc1cc(C(O)c2nc(-c3cccc(F)c3)cs2)ccc1F (stereo not drawn),i,?,i,16µM*
O=C(COc1ccccc1C(=O)Nc1ccccc1)NCCCCc1ccccc1,·,-6%,·,·
COc1ccccc1C1CCN(C(=O)c2ccc(C(C)(C)C)cc2)CC1,i,-38%,i,12%
Cc1cccc(N(C)c2nc3ccccc3c3nnc(C)n23)c1,i,·,i,22µM*
O=C1/C(=C/C=C/c2ccco2)SC(=S)N1c1ccc(O)cc1,i,21%,i,11µM*
CCOc1ccc(-n2cc(-c3ccccc3)c3c(NC4CCCC4)ncnc32)cc1,i,·,i,?
COc1ccc(NC(=O)Nc2ccccc2SC)c(OC)c1,i,0%,i,-11%
C=CCn1cnc2c(nnn2-c2cc(C)cc(C)c2)c1=O,i,2%,i,11µM*
CCN(CC)C(=O)CC[C@H]1CC[C@]2(CCCN(Cc3ccccn3)C2)O1,·,·,i,·
N#Cc1cc(-c2ccccc2)[nH]c1-c1nccc2ccccc12,i,6%,i,11µM*
Cc1csc2ncnc(N3CCN(C(=S)Nc4ccc(C(F)(F)F)cc4)CC3)c12,i,8%,?,13µM*
COc1ccccc1/C=C/c1nc2ccccc2[nH]1,·,-27%,·,·
Cc1c(NC(=O)/C(C#N)=C/c2ccc(-c3cc(Cl)ccc3Cl)o2)c(=O)n(-c2ccccc2)n1C,i,-5%,·,-9%
CCC(CC)NC(=O)O[C@H]1CC[C@@]23CCCN2C(=O)CCC[C@H]3[C@H]1C,·,·,i,·
COC(=O)[C@@]12C[C@@H](CC(=O)NCc3cccc4ccccc34)C(=O)N(Cc3ccc4c(c3)OCO4)C1=CCC(C)(C)C2,i,16%,6.3µM*,-15%
Cc1ccccc1Cn1cc(CN2[C@@H](Cc3ccccc3)COc3cc(Br)ccc3S2(=O)=O)nn1,·,·,i,·
CN(C)CCOC1c2ccccc2C=Cc2ccccc21,i,?,i,?
Cc1ccc(F)cc1-c1nc(NCC2CC2)nc2ccsc12,i,-2%,i,20µM*
Clc1ccc2c(ccc[n+]2CCC2CCCCC2)c1,·,0%,·,·
COc1ccccc1-c1nn2c(-c3cc(C)[nH]n3)nnc2s1,·,-9%,·,·
O=[N+]([O-])c1ccccc1CNc1ccc(F)c(Cl)c1,i,-11%,i,18µM*
O=c1c(N2CCCCC2)csc2ccc(F)cc12,i,·,i,-7%
COC(=O)C1=C(C)NC(=O)CC1c1cccc(OC)c1OC (stereo not drawn),i,1%,i,-25%
N#Cc1ncc(Cc2ccccc2)nc1C#N,i,12%,i,14µM*
Cc1ccc(-c2nonc2NC(=O)c2ccco2)cc1C,i,·,i,20µM*
O=C(NC[C@H]1CCCO1)c1cccc2c1C(=O)c1ccc(-c3ccc(F)cc3OCc3ccccc3)cc1S2(=O)=O,i,?,22µM*,-2%
